Experimental data from PubChem BioAssay (Tox21).
Results filed as inconclusive are left out. Activity calls are given as the source filed them. Calls follow the shape of the dose curve; as a rule, active = well fitted curve in the direction sought with a large enough effect in the repeat runs; inconclusive = weak or mixed curves; inactive = no such curve, though single readings can be large; an effect the other way counts as inactive or inconclusive.

Tests used:
[1] = A CellTox Green Cytotoxicity Assay to monitor cytotoxicity in HEK293 cells - 40 hour (AID 1224871); settings: CellTox Green fluorescence; series mostly up to 76.8 µM; also: nearly all actives have a fitted effect of over 45% in size
Outline: (§1)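 Read-out: fluorescence of a cell-impermeant cyanine dye staining DNA of dead cells, proportional to cytotoxicity. HEK293, 600 cells/well with reagent, compound (23 nL DMSO) added after 5 h; reads at 0, 8, 16, 24, 32, 40 h.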

[2] = qHTS RealTime-Glo MT Cell Viability Assay in HEK293 cells - 16 hour (AID 1224872); settings: RealTime-Glo luminescence; series mostly up to 76.8 µM; also: top concentration of the series differs between compounds; nearly all actives have a fitted effect of over 50% in size
Outline: (§2)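 Nonlytic real-time viability readout: viable cells convert prosubstrate to NanoLuc substrate, giving luminescence proportional to live cell number. HEK293, 600 cells/well, compound added after 5 h, continuous culture at 37 C.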

[3] = qHTS RealTime-Glo MT Cell Viability Assay in HepG2 cells - 8 hour (AID 1224873); settings: RealTime-Glo luminescence; series mostly up to 76.8 µM; also: nearly all actives have a fitted effect of over 55% in size
Outline: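 HepG2 cells mixed with RealTime-Glo MT reagents (NanoLuc plus cell-permeant prosubstrate) were seeded at 600 cells/well, incubated 5 h at 37 C/5% CO2, then pinned with compounds in DMSO; nonlytic luminescence tracked viability during 40 h treatment.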

[4] = qHTS RealTime-Glo MT Cell Viability Assay in HEK293 cells - 40 hour (AID 1224874); settings: RealTime-Glo luminescence; max response: active compounds read low; also: nearly all actives have a fitted effect of over 50% in size
Outline: (§3)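 Luminescence readout at each listed time point; HEK293, 600 cells/well, RealTime-Glo MT reagent added with cells; compounds pinned (23 nL in DMSO) after 5 h at 37 C; continuous culture at 37 C.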

[5] = A CellTox Green Cytotoxicity Assay to monitor cytotoxicity in HEK293 cells - 24 hour (AID 1224875); settings: CellTox Green fluorescence; series mostly up to 76.8 µM; also: nearly all actives have a fitted effect of over 45% in size
Outline: as §1

[6] = A CellTox Green Cytotoxicity Assay to monitor cytotoxicity in HepG2 cells - 16 hour (AID 1224876); settings: CellTox Green fluorescence; series mostly up to 76.8 µM; also: nearly all actives have a fitted effect of over 45% in size
Outline: (§4)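 HepG2, 600 cells/well premixed w/ CellTox Green; 5 h settle, 37 C/5% CO2; pintool cpd add (DMSO); 37 C, 40 h; fluorescence read at 0, 8, 16, 24, 32, 40 h.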

[7] = qHTS RealTime-Glo MT Cell Viability Assay in HepG2 cells - 32 hour (AID 1224877); settings: RealTime-Glo luminescence; series mostly up to 76.8 µM; also: nearly all actives have a fitted effect of over 55% in size
Outline: (§5)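 Luminescence read-out: viable HepG2 cells reduce a prosubstrate to a NanoLuc substrate, giving a signal proportional to live cell number. Reads taken at 0, 8, 16, 24, 32 and 40 h of compound exposure at 37 C.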

[8] = A CellTox Green Cytotoxicity Assay to monitor cytotoxicity in HepG2 cells - 24 hour (AID 1224878); settings: CellTox Green fluorescence; series mostly up to 76.8 µM; also: nearly all actives have a fitted effect of over 45% in size
Outline: as §4

[9] = A CellTox Green Cytotoxicity Assay to monitor cytotoxicity in HepG2 cells - 40 hour (AID 1224879); settings: CellTox Green fluorescence; series mostly up to 76.8 µM; also: nearly all actives have a fitted effect of over 40% in size
Outline: as §4

[10] = qHTS RealTime-Glo MT Cell Viability Assay in HEK293 cells - 0 hour (AID 1224880); settings: RealTime-Glo luminescence; series mostly up to 76.8 µM
Outline: as §3

[11] = A CellTox Green Cytotoxicity Assay to monitor cytotoxicity in HEK293 cells - 32 hour (AID 1224881); settings: CellTox Green fluorescence; series mostly up to 76.8 µM; also: nearly all actives have a fitted effect of over 40% in size
Outline: as §1

[12] = A CellTox Green Cytotoxicity Assay to monitor cytotoxicity in HepG2 cells - 0 hour (AID 1224882); settings: CellTox Green fluorescence; series mostly up to 76.8 µM; also: nearly all actives have a fitted effect of over 35% in size
Outline: as §4

[13] = A CellTox Green Cytotoxicity Assay to monitor cytotoxicity in HepG2 cells - 32 hour (AID 1224883); settings: CellTox Green fluorescence; series mostly up to 76.8 µM; also: nearly all actives have a fitted effect of over 50% in size
Outline: as §4

[14] = A CellTox Green Cytotoxicity Assay to monitor cytotoxicity in HEK293 cells - 8 hour (AID 1224884); settings: CellTox Green fluorescence; series mostly up to 76.8 µM; also: nearly all actives have a fitted effect of over 35% in size
Outline: as §1

[15] = qHTS RealTime-Glo MT Cell Viability Assay in HepG2 cells - 16 hour (AID 1224885); settings: RealTime-Glo luminescence; series mostly up to 76.8 µM; also: nearly all actives have a fitted effect of over 50% in size
Outline: as §5

[16] = qHTS RealTime-Glo MT Cell Viability Assay in HEK293 cells - 24 hour (AID 1224886); settings: RealTime-Glo luminescence; series mostly up to 76.8 µM
Outline: as §2

[17] = qHTS RealTime-Glo MT Cell Viability Assay in HEK293 cells - 8 hour (AID 1224887); settings: RealTime-Glo luminescence; series mostly up to 76.8 µM
Outline: as §3

[18] = A CellTox Green Cytotoxicity Assay to monitor cytotoxicity in HEK293 cells - 16 hour (AID 1224888); settings: CellTox Green fluorescence; series mostly up to 76.8 µM; also: nearly all actives have a fitted effect of over 35% in size
Outline: as §1

[19] = qHTS RealTime-Glo MT Cell Viability Assay in HepG2 cells - 0 hour (AID 1224889); settings: RealTime-Glo luminescence; series mostly up to 76.8 µM; also: nearly all actives have a fitted effect of over 50% in size
Outline: as §5

[20] = A CellTox Green Cytotoxicity Assay to monitor cytotoxicity in HepG2 cells - 8 hour (AID 1224890); settings: CellTox Green fluorescence; series mostly up to 76.8 µM; also: nearly all actives have a fitted effect of over 45% in size
Outline: as §4
% is scaled to controls: 0 for no effect and ±100 for the full control effect.

CCOC(=O)c1cccnc1
inactive: Potency [1] | Potency [2] | Potency [3] | max response [4] 1.88% | Potency [5] | Potency [6] | Potency [7] | Potency [8] | Potency [9] | Potency [10] | Potency [11] | Potency [12] | Potency [13] | Potency [14] | Potency [15] | Potency [16] | Potency [17] | Potency [18] | Potency [19] | Potency [20]

C=C(C)C(=O)OCCO
inactive: Potency [1] | Potency [2] | Potency [3] | max response [4] 3.51% | Potency [5] | Potency [6] | Potency [7] | Potency [8] | Potency [9] | Potency [10] | Potency [11] | Potency [12] | Potency [13] | Potency [14] | Potency [15] | Potency [16] | Potency [18] | Potency [19] | Potency [20]

OCCNCc1ccccc1
inactive: Potency [1] | Potency [2] | Potency [3] | max response [4] -10.3% | Potency [5] | Potency [6] | Potency [7] | Potency [8] | Potency [9] | Potency [10] | Potency [11] | Potency [12] | Potency [13] | Potency [14] | Potency [15] | Potency [16] | Potency [17] | Potency [18] | Potency [19] | Potency [20]

CCN(CC)c1ccc(C(=C2C=CC(=[N+](CC)CC)C=C2)c2cc(S(=O)(=O)O)ccc2S(=O)(=O)[O-])cc1
inactive: Potency [1] | Potency [2] | Potency [3] | max response [4] 0.738% | Potency [5] | Potency [6] | Potency [7] | Potency [8] | Potency [9] | Potency [10] | Potency [11] | Potency [12] | Potency [14] | Potency [15] | Potency [16] | Potency [17] | Potency [18] | Potency [19] | Potency [20]

CCCCCCCCCCCc1ccccc1
inactive: Potency [1] | Potency [2] | Potency [3] | max response [4] -1.2% | Potency [5] | Potency [6] | Potency [7] | Potency [8] | Potency [9] | Potency [10] | Potency [11] | Potency [12] | Potency [13] | Potency [14] | Potency [15] | Potency [16] | Potency [17] | Potency [18] | Potency [19] | Potency [20]

c1cc(CCCc2ccncc2)ccn1
inactive: Potency [1] | Potency [2] | Potency [3] | max response [4] -17.4% | Potency [5] | Potency [6] | Potency [7] | Potency [8] | Potency [9] | Potency [10] | Potency [11] | Potency [12] | Potency [13] | Potency [14] | Potency [15] | Potency [16] | Potency [17] | Potency [18] | Potency [19] | Potency [20]

COC(C)OC
inactive: Potency [1] | Potency [2] | Potency [3] | max response [4] 5.31% | Potency [5] | Potency [6] | Potency [7] | Potency [8] | Potency [9] | Potency [10] | Potency [11] | Potency [12] | Potency [13] | Potency [14] | Potency [15] | Potency [16] | Potency [18] | Potency [19] | Potency [20]

COC(=O)c1ccc(I)cc1S(=O)(=O)NC(=O)Nc1nc(C)nc(OC)n1
inactive: Potency [1] | Potency [2] | Potency [3] | max response [4] 0.658% | Potency [5] | Potency [6] | Potency [7] | Potency [8] | Potency [9] | Potency [10] | Potency [11] | Potency [12] | Potency [13] | Potency [14] | Potency [15] | Potency [16] | Potency [17] | Potency [18] | Potency [19] | Potency [20]

O=CC1CC=CCC1 (centres undefined)
inactive: Potency [1] | Potency [2] | Potency [3] | max response [4] 10.8% | Potency [5] | Potency [6] | Potency [7] | Potency [8] | Potency [9] | Potency [10] | Potency [11] | Potency [12] | Potency [13] | Potency [14] | Potency [15] | Potency [16] | Potency [18] | Potency [19] | Potency [20]

CC1CCC(=O)C1=O (centres undefined)
inactive: Potency [1] | Potency [2] | Potency [3] | max response [4] 3.01% | Potency [5] | Potency [6] | Potency [7] | Potency [8] | Potency [9] | Potency [10] | Potency [11] | Potency [12] | Potency [13] | Potency [14] | Potency [15] | Potency [16] | Potency [18] | Potency [19] | Potency [20]

Nc1c(CC(=O)O)cccc1C(=O)c1ccc(Br)cc1
inactive: Potency [1] | Potency [2] | Potency [3] | max response [4] 13% | Potency [5] | Potency [6] | Potency [7] | Potency [8] | Potency [9] | Potency [10] | Potency [11] | Potency [12] | Potency [13] | Potency [15] | Potency [16] | Potency [17] | Potency [18] | Potency [19] | Potency [20]

O=C(O)c1ccco1
inactive: Potency [1] | Potency [2] | Potency [3] | max response [4] 9.61% | Potency [5] | Potency [6] | Potency [7] | Potency [8] | Potency [9] | Potency [10] | Potency [11] | Potency [12] | Potency [13] | Potency [14] | Potency [15] | Potency [16] | Potency [17] | Potency [18] | Potency [19] | Potency [20]

CC(C)OC(=O)C(C)N(C(=O)c1ccccc1)c1ccc(F)c(Cl)c1 (centres undefined)
inactive: Potency [1] | Potency [2] | Potency [3] | max response [4] -29.8% | Potency [5] | Potency [6] | Potency [7] | Potency [8] | Potency [9] | Potency [10] | Potency [11] | Potency [12] | Potency [13] | Potency [14] | Potency [15] | Potency [16] | Potency [17] | Potency [18] | Potency [19] | Potency [20]
